Source: PubChem
IL-1B inflam inh: qHTS for Inhibitors of Inflammasome Signaling: IL-1-beta AlphaLISA Primary Screen. THP-1 LPS/ATP IL-1B secretion, AlphaLISA, 16 h; hits give low values. hit rate 4.7% among 360,000. activity change, % at 57.5 µM; in the data active = activity change below about -50%; inconclusive = mostly about -30% to -49%
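Secreted IL-1B measured by AlphaLISA bead assay after 16 h compound exposure of THP-1 cells; compounds (final up to 57.5 uM) added 1 h before LPS (250 ng/mL) and ATP (1.25 mM) stimulation; lower signal means less secretion.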
ELG1 DNA repair: qHTS screen for small molecules that inhibit ELG1-dependent DNA repair in human embryonic kidney (HEK293T) cells expressing luciferase-tagged ELG1 | HEK293T ELG1-luciferase reporter, luminescence, 16 h; DNA damage induced by 5-fluorouridine | Potency, µM (series often up to 46.1 µM), without a hit: at the top dose activity change, negative = inhibition, hits mostly inhibitors | hit rate 2.3% among 330,000 | AID 504467, 2011; also: potency is read from the fitted curve at half-maximal effect; nearly all actives have a fitted effect of over 55% in size
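DMSO vehicle served as the neutral condition. Each well held 2,000 cells given 5-fluorouridine plus compound; after 16 hr at 37 °C/5% CO2, ONE-Glo was added and luciferase measured 30 min later.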
TDP1 block: qHTS Assay for Inhibitors of Tyrosyl-DNA Phosphodiesterase (TDP1) | recombinant TDP1, AlphaScreen DNA substrate cleavage | Potency, µM (doses to about 130 µM), for inactives: top-dose activity change, negative = inhibition, most hits filed as inhibitors | hit rate 0.28% among 350,000 | AID 485290, 2010; also: potency is read from the fitted curve at half-maximal effect; nearly all actives have a fitted effect of over 40% in size
Target sequence (Q9NUW8 whole entry, looked up): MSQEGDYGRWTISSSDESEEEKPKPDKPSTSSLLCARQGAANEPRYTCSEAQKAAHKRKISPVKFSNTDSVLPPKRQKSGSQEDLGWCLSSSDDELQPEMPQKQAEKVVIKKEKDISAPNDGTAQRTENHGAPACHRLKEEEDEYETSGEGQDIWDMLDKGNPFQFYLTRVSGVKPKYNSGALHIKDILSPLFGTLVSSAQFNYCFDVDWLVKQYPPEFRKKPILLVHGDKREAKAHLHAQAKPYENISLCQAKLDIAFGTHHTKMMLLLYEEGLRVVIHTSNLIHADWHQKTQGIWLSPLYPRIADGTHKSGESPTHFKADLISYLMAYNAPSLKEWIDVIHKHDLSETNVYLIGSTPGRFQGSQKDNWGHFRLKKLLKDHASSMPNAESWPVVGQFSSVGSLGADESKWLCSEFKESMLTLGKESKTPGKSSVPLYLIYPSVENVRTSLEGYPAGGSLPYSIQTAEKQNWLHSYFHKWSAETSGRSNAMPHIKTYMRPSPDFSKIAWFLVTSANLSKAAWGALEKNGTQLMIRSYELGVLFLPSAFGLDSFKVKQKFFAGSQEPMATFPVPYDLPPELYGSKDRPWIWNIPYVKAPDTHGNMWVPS
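Recombinant human Tdp1 (E. coli-expressed, 1 nM final) preincubated with compounds 15 min at room temperature, then 5'-biotin/3'-phosphotyrosine-FITC DNA substrate (15 nM final) added for 5 min. AlphaScreen beads (10 ug/ml final) added 10 min; cleavage lowers signal.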
Giardia kill: Small Molecules that selectively kill Giardia lamblia: qHTS; Giardia lamblia trophozoite viability; activity change, % at 7.66 µM, hits read low; hit rate 0.15% among 340,000; AID 540267, 2011; in the data active = activity change below about -80%; inconclusive = between about -30% and that limit;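 also: parasites exposed to compound for two days anaerobically before the ATP read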
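Luminescent ATP signal served as the viability read-out, measured 15-30 min after adding ATP detection reagent to trophozoites that had been incubated with compounds for 48 hrs at 37 deg C anaerobically at 100 cells/well.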
TDP1 cell noCPT: qHTS for Inhibitors of human tyrosyl-DNA phosphodiesterase 1 (TDP1): qHTS in cells in absence of CPT; DT40 Tdp1-/- hTDP1 cells, no CPT, ATP luminescence, 48 h; Potency, µM (series often up to 46.2 µM), inactives show at the highest dose activity change, negative = growth inhibition, actives largely listed as inhibitors; hit rate 15% among 420,000; AID 686978, 2013; also: potency is read from the fitted curve at half-maximal effect; nearly all actives have a fitted effect of over 55% in size
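Chicken DT40 Tdp1-/- cells stably complemented with human TDP1 were seeded at 400 cells/well with DMSO in place of 20 nM camptothecin. After compound pinning, cells grew at least 48 hr at 37 °C; viability read by CellTiter-Glo luminescence.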
DT40 TDP1 CPT: qHTS for Inhibitors of human tyrosyl-DNA phosphodiesterase 1 (TDP1): qHTS in cells in presence of CPT. Potency, µM (doses to about 46.2 µM), for inactives: at the top dose activity change, negative = growth inhibition, actives largely listed as inhibitors. chicken DT40 Tdp1-/-;hTDP1 cells + 20 nM CPT, ATP luminescence, 48 h. hit rate 12% among 420,000; also: potency is read from the fitted curve at half-maximal effect; nearly all actives have a fitted effect of over 55% in size
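Cell growth measured by CellTiter-Glo luminescence after a minimum 48 h, 37 C compound exposure with 20 nM CPT in Tdp1-knockout DT40 cells stably expressing hTDP1, seeded 400/well; qHTS titration format.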
Active calls of the source: *; ? = inconclusive; . = not tested or not shown; ! = repeats disagree; [ ] = another dose, or the depositor's remark. Shown are actives, neighbours in structure and some others; about 19% of the full set was active somewhere. Unless noted, calls follow the shape of the dose curve; as a rule, active = well fitted curve in the direction sought with a large enough effect; inconclusive = small, poorly fitted or top-dose-only effect, or another doubt; inactive = no such curve, though single readings can be large; an effect the other way counts as inactive or inconclusive. % is scaled to controls: 0 for no effect and ±100 for the full control effect.

SMILES	IL-1B inflam inh	ELG1 DNA repair	TDP1 block	Giardia kill	TDP1 cell noCPT	DT40 TDP1 CPT
COCCNC(=O)c1cn(C2CCN(C3CCCC3)CC2)nn1	.	.	.	.	5.6%	0.4%[9.04 µM]
CC(C)(C)C(=O)N1CCN(C(c2ccccc2)c2ccccc2)CC1	-14.8	-10.3%	.	-3.5	18.4µM*	?
Cc1cc(NC(=O)Nc2nnc(N3CCCCC3)s2)ccc1Br	.	.	8.6%	.	?	?
CCOc1ccc(CNC(=O)CCn2c(=O)c3cccn3c3cccnc32)cc1	.	.	-5.1%	.	-12.2%	-7.4%
CCOC(=O)CCN1C(=O)[C@H]2[C@H]3[C@H](O)[C@H](O)C/C(=N/NC(=O)OCc4ccc(OC)cc4)[C@@H]3CC[C@@H]2C1=O	.	.	2.6%[21 µM]	.	.	.
CNC(=S)N/N=C/c1c2ccccc2c(Cl)c2ccccc12	12.1	8.2%	10.6%	-17.0	5.8µM*	5.8µM*
COc1ccc(CCNC(=O)c2cnn3c2NC(=C2CC2)C=C3C(F)F)cc1OC	.	.	.	.	12.6µM*	11.2µM*
Fc1ccc(CN2CCc3nc(N4CCN(c5ccccc5F)CC4)ncc3C2)c(F)c1	.	.	1.2%	.	0.6%	-15.7%
Cc1ccc(S(=O)(=O)NC(C(=O)N2CCOCCOCCOCC2)C(C)C)cc1 (centres undefined)	16.9	-11.2%	0.5%[0.0935 µM]	-4.2	-12.1%	10.6%
COc1ccccc1N1CCN(C(=O)CSc2nc3ccccc3nc2N2CCCCC2)CC1	-9.6	16.4µM*	.	29.3	?	?
CCOc1ccc(Nc2c(S(=O)(=O)c3ccc(Cl)cc3)cnc3ccc(OC)cc23)cc1	.	.	2.0%	.	?	?
NNc1nc2cccnc2n(CCNc2ncc(C(F)(F)F)cc2Cl)c1=O	0.0	?	3.8%	7.2	?	16.4µM*
O=C(CCCC(=O)N1CCc2ccccc21)N1CCc2ccccc21	5.8	-0.8%	-4.1%	-9.6	-11.2%	-3.9%
COc1ccc(CC(=O)Nc2ccccc2Oc2ccccc2)cc1	.	2.2%	-2.6%	.	.	.
Cc1cc(N/N=C/c2ccc(N(C)C)cc2)nc(NCc2ccccc2)n1	-60.7*	?	.	-9.6	5.8µM*	7.31µM*
Cc1c(Cl)cccc1NC(=O)CN1CCN(CCN=CC2=C(O)CC(c3ccccc3)CC2=O)CC1 (centres undefined)	-14.3	23.5%	-1.2%	-4.4	-9.9%	4.4%
Cc1cc(OCc2cc(C(=O)N(C)Cc3nonc3C)no2)cc(C)c1Cl	-15.7	-0.7%	-13.1%	0.5	-3.2%	?
Cc1ccc(C2=NN(CCC(=O)NC3CCCC3)C(=O)CC2)cc1	-0.9	-7.5%	2.9%	-2.9	-4.5%	?
CCc1ccc2nc(N(CCN(C)C)C(=O)c3ccc4ccccc4c3)sc2c1	-53.5*	13.0%	11.4%	-10.4	-17.7%	?
COc1ccc(S(=O)(=O)N2CCC3CC2c2c(-c4ccc(C(F)(F)F)cc4)cccc23)cc1 (centres undefined)	10.4	.	.	.	5.17µM*	4.61µM*
CCOC(=O)c1cc(-c2ccccc2)n(CC(=O)Nc2ccc(CC)cc2)c1C	.	.	0.0%	.	16.4µM*	8.2µM*
